Data published in ChEMBL document CHEMBL2218924, “A broad activity screen in support of a chemogenomic map for kinase signalling research and drug discovery” (Biochem J, 2013).

Tests used:
[1] = target: Serine/threonine-protein kinase PLK3 (Homo sapiens) (UniProt Q9H4B4); conditions: at 1 µM
[2] = target: Serine/threonine-protein kinase PLK3 (Homo sapiens) (UniProt Q9H4B4); conditions: at 10 µM
[3] = target: T1, cAMP-dependent protein kinase catalytic subunit PRKX (Homo sapiens) (UniProt P51817); conditions: at 1 µM
T1 sequence (whole entry): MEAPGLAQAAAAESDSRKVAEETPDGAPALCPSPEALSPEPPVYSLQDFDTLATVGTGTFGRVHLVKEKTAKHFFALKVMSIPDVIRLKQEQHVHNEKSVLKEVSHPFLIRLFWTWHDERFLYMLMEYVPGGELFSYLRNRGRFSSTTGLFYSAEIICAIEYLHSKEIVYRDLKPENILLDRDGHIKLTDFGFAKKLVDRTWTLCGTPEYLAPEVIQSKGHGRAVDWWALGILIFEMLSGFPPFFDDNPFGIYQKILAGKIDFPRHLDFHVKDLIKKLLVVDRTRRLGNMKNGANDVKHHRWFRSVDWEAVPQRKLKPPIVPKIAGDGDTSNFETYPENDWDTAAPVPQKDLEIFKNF

[4] = target: T1, cAMP-dependent protein kinase catalytic subunit PRKX (Homo sapiens); conditions: at 10 µM
[5] = target: Protein-tyrosine kinase 2-beta (Homo sapiens) (UniProt Q14289); conditions: at 1 µM
[6] = target: Protein-tyrosine kinase 2-beta (Homo sapiens) (UniProt Q14289); conditions: at 10 µM
[7] = target: Receptor-interacting serine/threonine-protein kinase 2 (Homo sapiens) (UniProt O43353); conditions: at 1 µM
Chain of Receptor-interacting serine/threonine-protein kinase 2 (Homo sapiens) (O43353 whole entry): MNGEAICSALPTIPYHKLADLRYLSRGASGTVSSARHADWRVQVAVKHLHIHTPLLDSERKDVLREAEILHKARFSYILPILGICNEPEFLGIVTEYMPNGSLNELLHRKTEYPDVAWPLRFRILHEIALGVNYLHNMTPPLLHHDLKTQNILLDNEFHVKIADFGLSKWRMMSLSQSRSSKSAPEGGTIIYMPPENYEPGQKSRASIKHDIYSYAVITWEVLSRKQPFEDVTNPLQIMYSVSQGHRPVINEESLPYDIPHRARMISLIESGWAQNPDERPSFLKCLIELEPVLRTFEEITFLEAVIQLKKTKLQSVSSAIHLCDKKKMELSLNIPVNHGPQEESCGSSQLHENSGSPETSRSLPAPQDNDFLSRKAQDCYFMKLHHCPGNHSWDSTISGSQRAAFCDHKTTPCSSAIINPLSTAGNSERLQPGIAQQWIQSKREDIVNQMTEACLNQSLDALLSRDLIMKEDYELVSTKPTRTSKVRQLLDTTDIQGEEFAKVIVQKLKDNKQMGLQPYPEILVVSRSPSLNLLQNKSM

[8] = target: Receptor-interacting serine/threonine-protein kinase 2 (Homo sapiens) (UniProt O43353); conditions: at 10 µM
[9] = target: Rho-associated protein kinase 1 (Homo sapiens) (UniProt Q13464); conditions: at 1 µM
[10] = target: Rho-associated protein kinase 1 (Homo sapiens) (UniProt Q13464); conditions: at 10 µM
[11] = target: Rho-associated protein kinase 2 (Homo sapiens) (UniProt O75116); conditions: at 1 µM
Chain of Rho-associated protein kinase 2 (Homo sapiens) (O75116 whole entry, looked up): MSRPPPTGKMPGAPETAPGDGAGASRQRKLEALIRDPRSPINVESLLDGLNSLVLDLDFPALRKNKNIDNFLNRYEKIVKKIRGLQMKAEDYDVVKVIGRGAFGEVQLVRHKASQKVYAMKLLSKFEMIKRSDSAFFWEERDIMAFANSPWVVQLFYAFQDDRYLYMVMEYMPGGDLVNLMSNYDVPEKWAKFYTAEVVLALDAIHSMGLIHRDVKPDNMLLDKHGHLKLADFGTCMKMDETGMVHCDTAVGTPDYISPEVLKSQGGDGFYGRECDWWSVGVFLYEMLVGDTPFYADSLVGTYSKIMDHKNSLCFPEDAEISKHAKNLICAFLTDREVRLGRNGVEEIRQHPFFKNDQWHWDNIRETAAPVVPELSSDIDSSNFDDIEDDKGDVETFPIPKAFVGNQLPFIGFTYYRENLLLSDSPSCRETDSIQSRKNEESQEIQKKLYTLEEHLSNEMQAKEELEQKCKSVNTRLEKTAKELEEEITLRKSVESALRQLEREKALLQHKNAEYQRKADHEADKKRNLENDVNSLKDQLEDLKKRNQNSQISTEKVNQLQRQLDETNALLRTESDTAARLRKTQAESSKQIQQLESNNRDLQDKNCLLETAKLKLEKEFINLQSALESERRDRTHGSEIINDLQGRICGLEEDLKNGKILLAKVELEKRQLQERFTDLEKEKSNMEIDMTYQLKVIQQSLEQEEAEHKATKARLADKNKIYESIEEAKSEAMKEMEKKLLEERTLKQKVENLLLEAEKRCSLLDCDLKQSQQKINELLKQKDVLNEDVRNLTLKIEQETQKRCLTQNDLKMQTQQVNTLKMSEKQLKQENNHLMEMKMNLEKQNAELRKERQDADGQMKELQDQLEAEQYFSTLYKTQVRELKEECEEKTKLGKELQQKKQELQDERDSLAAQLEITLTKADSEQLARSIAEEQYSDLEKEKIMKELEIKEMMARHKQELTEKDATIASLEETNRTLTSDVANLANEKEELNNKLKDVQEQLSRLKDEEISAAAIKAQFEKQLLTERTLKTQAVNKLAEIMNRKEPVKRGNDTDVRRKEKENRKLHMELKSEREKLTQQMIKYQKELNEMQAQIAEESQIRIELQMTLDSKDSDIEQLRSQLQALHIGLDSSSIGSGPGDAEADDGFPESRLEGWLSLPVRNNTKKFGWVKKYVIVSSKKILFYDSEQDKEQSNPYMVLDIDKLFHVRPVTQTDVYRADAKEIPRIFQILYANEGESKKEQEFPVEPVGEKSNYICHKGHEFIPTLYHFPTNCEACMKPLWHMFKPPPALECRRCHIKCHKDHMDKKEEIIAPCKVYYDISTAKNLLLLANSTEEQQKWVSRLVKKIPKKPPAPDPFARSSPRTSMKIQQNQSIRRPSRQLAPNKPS

[12] = target: Rho-associated protein kinase 2 (Homo sapiens) (UniProt O75116); conditions: at 10 µM
[13] = target: Proto-oncogene tyrosine-protein kinase receptor Ret (Homo sapiens) (UniProt P07949); conditions: at 1 µM
[14] = target: Proto-oncogene tyrosine-protein kinase receptor Ret (Homo sapiens) (UniProt P07949); conditions: at 10 µM
[15] = target: Macrophage-stimulating protein receptor (Homo sapiens) (UniProt Q04912); conditions: at 1 µM
[16] = target: Macrophage-stimulating protein receptor (Homo sapiens) (UniProt Q04912); conditions: at 10 µM
[17] = target: Proto-oncogene tyrosine-protein kinase ROS (Homo sapiens) (UniProt P08922); conditions: at 1 µM
Chain of Proto-oncogene tyrosine-protein kinase ROS (Homo sapiens) (P08922 whole entry): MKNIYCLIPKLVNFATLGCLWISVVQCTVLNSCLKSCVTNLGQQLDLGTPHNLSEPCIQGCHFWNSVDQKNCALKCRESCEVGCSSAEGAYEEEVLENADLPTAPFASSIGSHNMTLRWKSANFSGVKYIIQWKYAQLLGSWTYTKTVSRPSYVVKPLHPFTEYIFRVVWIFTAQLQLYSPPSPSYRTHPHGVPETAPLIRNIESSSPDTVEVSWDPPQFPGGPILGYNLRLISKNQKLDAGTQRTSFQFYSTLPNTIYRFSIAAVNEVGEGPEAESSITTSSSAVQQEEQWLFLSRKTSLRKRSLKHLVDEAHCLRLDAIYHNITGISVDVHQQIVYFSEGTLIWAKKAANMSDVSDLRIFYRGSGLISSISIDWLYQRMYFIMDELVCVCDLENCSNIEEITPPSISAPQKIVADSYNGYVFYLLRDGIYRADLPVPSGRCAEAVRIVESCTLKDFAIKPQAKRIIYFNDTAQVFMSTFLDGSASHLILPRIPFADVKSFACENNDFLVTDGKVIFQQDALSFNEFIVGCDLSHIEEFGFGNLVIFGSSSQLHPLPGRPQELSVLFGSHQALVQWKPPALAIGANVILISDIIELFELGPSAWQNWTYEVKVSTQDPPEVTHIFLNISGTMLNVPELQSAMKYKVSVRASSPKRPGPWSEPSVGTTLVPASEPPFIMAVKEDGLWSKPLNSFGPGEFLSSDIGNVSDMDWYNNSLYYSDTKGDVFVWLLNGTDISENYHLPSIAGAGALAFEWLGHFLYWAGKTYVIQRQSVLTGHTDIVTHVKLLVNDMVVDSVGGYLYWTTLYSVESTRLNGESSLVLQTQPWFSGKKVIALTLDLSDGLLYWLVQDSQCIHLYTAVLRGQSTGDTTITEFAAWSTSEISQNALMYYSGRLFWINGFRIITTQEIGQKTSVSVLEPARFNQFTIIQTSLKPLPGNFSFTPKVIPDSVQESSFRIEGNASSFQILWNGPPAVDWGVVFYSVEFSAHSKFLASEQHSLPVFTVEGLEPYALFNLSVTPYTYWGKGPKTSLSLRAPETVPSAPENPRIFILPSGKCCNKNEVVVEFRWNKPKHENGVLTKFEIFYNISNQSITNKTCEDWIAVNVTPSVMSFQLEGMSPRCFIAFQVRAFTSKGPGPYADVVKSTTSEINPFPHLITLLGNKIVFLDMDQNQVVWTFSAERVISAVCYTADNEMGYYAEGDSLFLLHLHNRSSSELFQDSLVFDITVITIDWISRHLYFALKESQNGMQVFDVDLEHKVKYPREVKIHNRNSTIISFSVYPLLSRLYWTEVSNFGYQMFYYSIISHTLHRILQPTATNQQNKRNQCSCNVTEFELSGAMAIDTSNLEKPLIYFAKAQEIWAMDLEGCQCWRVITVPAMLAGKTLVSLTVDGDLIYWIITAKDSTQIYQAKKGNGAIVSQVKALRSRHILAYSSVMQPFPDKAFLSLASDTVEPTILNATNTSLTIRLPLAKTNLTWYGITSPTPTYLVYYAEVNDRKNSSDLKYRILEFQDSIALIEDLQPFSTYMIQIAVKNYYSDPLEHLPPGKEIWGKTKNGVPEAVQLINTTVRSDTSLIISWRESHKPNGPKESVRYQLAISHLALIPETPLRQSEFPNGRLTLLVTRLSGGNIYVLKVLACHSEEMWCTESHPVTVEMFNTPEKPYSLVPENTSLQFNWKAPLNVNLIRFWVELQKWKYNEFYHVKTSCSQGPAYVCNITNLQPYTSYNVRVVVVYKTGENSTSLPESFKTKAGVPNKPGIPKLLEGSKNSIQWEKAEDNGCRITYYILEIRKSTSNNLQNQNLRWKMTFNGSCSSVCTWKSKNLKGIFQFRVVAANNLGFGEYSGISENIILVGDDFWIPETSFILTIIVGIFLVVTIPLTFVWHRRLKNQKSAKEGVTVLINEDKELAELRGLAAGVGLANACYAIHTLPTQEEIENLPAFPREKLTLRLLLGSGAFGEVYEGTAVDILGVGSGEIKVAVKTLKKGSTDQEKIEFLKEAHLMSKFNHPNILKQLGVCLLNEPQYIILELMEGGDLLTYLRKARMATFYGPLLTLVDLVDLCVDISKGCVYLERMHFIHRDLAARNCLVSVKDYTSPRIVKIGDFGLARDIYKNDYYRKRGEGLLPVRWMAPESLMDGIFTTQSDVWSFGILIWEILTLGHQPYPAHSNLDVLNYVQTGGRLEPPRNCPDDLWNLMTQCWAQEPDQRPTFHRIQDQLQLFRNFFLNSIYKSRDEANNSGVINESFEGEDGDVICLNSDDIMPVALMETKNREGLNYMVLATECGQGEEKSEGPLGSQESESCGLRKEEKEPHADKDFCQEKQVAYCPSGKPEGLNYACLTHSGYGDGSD

[18] = target: Proto-oncogene tyrosine-protein kinase ROS (Homo sapiens) (UniProt P08922); conditions: at 10 µM
[19] = target: T2, Tyrosine-protein kinase receptor TYRO3 (Homo sapiens) (UniProt Q06418); conditions: at 1 µM
T2 sequence (whole entry): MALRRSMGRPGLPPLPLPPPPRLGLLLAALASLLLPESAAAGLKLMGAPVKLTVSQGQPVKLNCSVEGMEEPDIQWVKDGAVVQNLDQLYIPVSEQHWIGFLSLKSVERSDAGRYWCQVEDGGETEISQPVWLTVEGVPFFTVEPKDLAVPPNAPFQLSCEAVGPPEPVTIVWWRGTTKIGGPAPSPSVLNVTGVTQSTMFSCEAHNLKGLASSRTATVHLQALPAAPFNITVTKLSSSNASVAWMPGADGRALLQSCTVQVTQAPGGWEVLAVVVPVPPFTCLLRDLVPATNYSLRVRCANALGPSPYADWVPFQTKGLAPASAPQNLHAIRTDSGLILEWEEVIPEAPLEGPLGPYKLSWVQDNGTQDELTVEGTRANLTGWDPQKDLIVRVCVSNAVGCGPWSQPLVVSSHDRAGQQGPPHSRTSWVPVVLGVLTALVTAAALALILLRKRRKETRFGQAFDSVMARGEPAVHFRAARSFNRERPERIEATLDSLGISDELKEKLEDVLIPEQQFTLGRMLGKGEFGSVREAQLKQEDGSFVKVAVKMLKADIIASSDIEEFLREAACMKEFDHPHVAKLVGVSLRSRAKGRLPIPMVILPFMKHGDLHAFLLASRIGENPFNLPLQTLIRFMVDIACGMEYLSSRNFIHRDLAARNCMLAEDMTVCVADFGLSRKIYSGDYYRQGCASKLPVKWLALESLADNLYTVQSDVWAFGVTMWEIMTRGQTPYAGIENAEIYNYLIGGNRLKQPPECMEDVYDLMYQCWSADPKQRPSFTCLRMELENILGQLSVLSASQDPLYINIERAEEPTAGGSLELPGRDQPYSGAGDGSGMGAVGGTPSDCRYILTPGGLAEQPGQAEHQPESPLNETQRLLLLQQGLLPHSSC

[20] = target: T2, Tyrosine-protein kinase receptor TYRO3 (Homo sapiens); conditions: at 10 µM

Chain of Serine/threonine-protein kinase PLK3 (Homo sapiens) (Q9H4B4 whole entry, looked up): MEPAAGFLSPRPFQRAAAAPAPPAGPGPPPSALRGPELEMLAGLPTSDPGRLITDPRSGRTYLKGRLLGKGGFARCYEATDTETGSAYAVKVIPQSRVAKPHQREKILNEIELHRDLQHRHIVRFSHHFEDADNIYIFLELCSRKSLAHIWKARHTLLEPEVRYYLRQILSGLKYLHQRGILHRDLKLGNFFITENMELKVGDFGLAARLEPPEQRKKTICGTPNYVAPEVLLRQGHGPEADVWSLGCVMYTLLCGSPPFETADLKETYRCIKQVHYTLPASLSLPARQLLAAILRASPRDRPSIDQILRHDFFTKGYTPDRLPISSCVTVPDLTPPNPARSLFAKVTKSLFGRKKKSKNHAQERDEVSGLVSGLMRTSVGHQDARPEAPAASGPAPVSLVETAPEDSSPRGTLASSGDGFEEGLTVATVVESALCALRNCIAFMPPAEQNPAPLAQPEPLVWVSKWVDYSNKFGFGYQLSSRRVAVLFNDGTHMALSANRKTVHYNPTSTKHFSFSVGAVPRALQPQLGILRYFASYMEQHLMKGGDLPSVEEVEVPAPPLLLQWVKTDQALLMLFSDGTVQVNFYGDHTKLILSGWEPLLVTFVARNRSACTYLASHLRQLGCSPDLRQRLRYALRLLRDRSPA

Structure (SMILES) | residual activity [1] | residual activity [2] | residual activity [3] | residual activity [4] | residual activity [5] | residual activity [6] | residual activity [7] | residual activity [8] | residual activity [9] | residual activity [10] | residual activity [11] | residual activity [12] | residual activity [13] | residual activity [14] | residual activity [15] | residual activity [16] | residual activity [17] | residual activity [18] | residual activity [19] | residual activity [20]
O=C(Nc1cccc(Nc2cc(Nc3cccc(C(F)(F)F)c3)ncn2)c1)C1CC1 | 97% (inactive) | 90% | 102% | 100% | 104% | 63% | 53% | 41% | 101% | 99% | 94% | 80% | 89% | 95% | 96% | 53% | 92% | 88% | 88% | 30%
Oc1ccc(Nc2nc(-c3ccc(Cl)cc3)cs2)cc1 | 100% (inactive) | 94% | 78% | 118% | 109% | 106% | 107% | 89% | 122% | 121% | 100% | 102% | 97% | 87% | 95% | 106% | 110% | 97% | 97% | 96%
Cn1cnc2cc3c(Nc4cccc(Br)c4)ncnc3cc21 | 95% (inactive) | 92% | 108% | 110% | 119% | 77% | 26% | 20% | 104% | 110% | 93% | 81% | 66% | 65% | 88% | 64% | 91% | 98% | 59% | 53%
N#C/C(=C(\N)Sc1ccc(N)cc1)c1ccccc1C(F)(F)F | 101% (inactive) | 90% | 95% | 109% | 100% | 97% | 93% | 98% | 110% | 103% | 102% | 95% | 109% | 90% | 88% | 83% | 100% | 89% | 103% | 98%
Cn1cc(/C=C2\C(=O)Nc3ccc(S(N)(=O)=O)cc32)c2ccccc21 | 100% (inactive) | 99% | 88% | 59% | 22% | 5% | 52% | 51% | 92% | 87% | 37% | 13% | 1% | 1% | 94% | 82% | 98% | 109% | 67% | 53%
CNc1cc2c(Nc3cccc(Br)c3)ncnc2cn1 | 90% (inactive) | 91% | 95% | 75% | 116% | 64% | 43% | 38% | 110% | 126% | 100% | 85% | 67% | 75% | 88% | 66% | 96% | 99% | 77% | 83%
